A short description of experiment [1]: NCI Yeast Anticancer Drug Screen. Data for the rad50 strain (AID 155).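 Further: 0% = growth of vehicle-only cultures of the same strain.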 The settings on record: S. cerevisiae rad50 strain growth inhibition, active compounds read high. The gist of the method:
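Vehicle-treated cultures provide the reference for the growth inhibition reported for compound-exposed, repair-deficient yeast.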

The nature of experiment [2]: NCI Yeast Anticancer Drug Screen. Data for the mec2-1 strain (AID 157). Conditions: S. cerevisiae mec2-1 strain, active compounds read high. In outline:
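Test agents were screened against the mec2-1 yeast strain, with defined DNA repair or cell cycle alteration. Growth was scored as inhibition against vehicle-only controls.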

Experiment [3] in a line: NCI Yeast Anticancer Drug Screen. Data for the sgs1 mgt1 strain (AID 161).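 Further: 0% = growth of cultures given vehicle only.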 Conditions: S. cerevisiae sgs1 mgt1 strain, active compounds read high. In outline:
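Mutant yeast exposed to compound; growth scored against vehicle-only wells.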

A short description of experiment [4]: NCI Yeast Anticancer Drug Screen. Data for the cln2 rad14 strain (AID 165).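 Further: 0% = growth equal to vehicle treated cultures.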 Conditions: S. cerevisiae cln2 rad14 strain, active compounds read high. In outline:
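Growth of compound-exposed yeast (cln2 rad14 genotype) measured and expressed as inhibition relative to vehicle.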

Experiment [5] is described as follows: NCI Yeast Anticancer Drug Screen. Data for the bub3 strain (AID 167). The settings on record: S. cerevisiae bub3 mutant strain, active compounds read high. The gist of the method: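 Mutant yeast screening strain plus compound; vehicle-treated cultures serve as the 0% inhibition reference.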
Experiment [6] can be described thus: NCI Yeast Anticancer Drug Screen. Data for the mlh1 rad18 strain (AID 175). The settings on record: S. cerevisiae mlh1 rad18 strain growth inhibition, active compounds read high. The gist of the method:
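In this whole-cell yeast screen, a strain with altered DNA damage repair is challenged with compound, and its growth is measured against matched vehicle-treated controls.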

The mark [7] stands for this setting: at 5.0 µM (retest, dose inferred, filed as 0.5).
[8] abbreviates: at 50.0 µM (retest, dose inferred, filed as 5.0).

These results are taken from PubChem BioAssay (NCI).

Each structure is given as a SMILES string. The panel holds about 79,000 compounds, 15% with a hit somewhere; the sample as a whole holds those more often. Unmarked numbers belong to inactive results. Active and inactive are the calls of the source. No stated cut-off is given here; in the data, active means growth inhibition above about 70%; inactive means the rest.

On to `CC(C)OC(=O)CCCCCC1CCCCC1`, for which the growth inhibition in experiment [1] (setting [7]) is 6%; in experiment [1] (setting [8]), 9%; in experiment [1] (at 50.0 µM) it was 0.95%; in experiment [2] (setting [7]), -2%; in experiment [2] (setting [8]), 2%; in experiment [2] (at 50.0 µM), 13.5%. Also, the growth inhibition in experiment [3] (setting [7]) was 3%; in experiment [3] (setting [8]) it was 11%; in experiment [3] (at 50.0 µM), 1.4%; in experiment [4] (setting [7]) it was 10%; in experiment [4] (setting [8]), 6%; in experiment [4] (at 50.0 µM) it was 31.7%. The growth inhibition is 8% in experiment [5] (setting [7]); 3% in experiment [5] (setting [8]); -0.25% in experiment [5] (at 50.0 µM); 4% in experiment [6] (setting [7]); 7% in experiment [6] (setting [8]); 8.8% in experiment [6] (at 50.0 µM).
Turning to `CCCN(CCC)c1ccc(/C=C/c2ccnc3ccccc23)cc1`, the growth inhibition in experiment [1] (setting [7]) is 9%; in experiment [1] (setting [8]), 74% (active); in experiment [1] (at 50.0 µM), 91.2% (active); in experiment [2] (setting [7]) it was -10%; in experiment [2] (setting [8]), 88% (active); in experiment [2] (at 50.0 µM), 92% (active). Also, the growth inhibition was -4% in experiment [3] (setting [7]); 82% (active) in experiment [3] (setting [8]); 92.7% (active) in experiment [3] (at 50.0 µM); -18% in experiment [4] (setting [7]); 60% in experiment [4] (setting [8]); 58% in experiment [4] (at 50.0 µM). The growth inhibition was -12% in experiment [5] (setting [7]); 88% (active) in experiment [5] (setting [8]); 92% (active) in experiment [5] (at 50.0 µM); -7% in experiment [6] (setting [7]); 86% (active) in experiment [6] (setting [8]); 89.7% (active) in experiment [6] (at 50.0 µM).
Consider `O=C(Nc1ccccc1)OC1CCCC1`, for which the growth inhibition in experiment [1] (setting [7]) was 19%; in experiment [1] (setting [8]) it was 94% (active); in experiment [1] (at 50.0 µM), 85.5% (active); in experiment [2] (setting [7]), 11%; in experiment [2] (setting [8]), 88% (active); in experiment [2] (at 50.0 µM), 11.8%. For the same molecule, the growth inhibition in experiment [3] (setting [7]) is 12%; in experiment [3] (setting [8]) it was 92% (active); in experiment [3] (at 50.0 µM), 81.2% (active); in experiment [4] (setting [7]), 8%; in experiment [4] (setting [8]) it was 28%; in experiment [4] (at 50.0 µM), -3.85%. Besides, the growth inhibition in experiment [5] (setting [7]) was 6%; in experiment [5] (setting [8]), 90% (active); in experiment [5] (at 50.0 µM) it was 50.1%; in experiment [6] (setting [7]), 12%; in experiment [6] (setting [8]), 94% (active); in experiment [6] (at 50.0 µM) it was 82.8% (active).
Regarding `CC(=O)Oc1ccc(C)cc1C(C)(C)C`, the growth inhibition in experiment [1] (setting [7]) is -1%; in experiment [1] (setting [8]), 0%; in experiment [1] (at 50.0 µM) it was 57.6%; in experiment [2] (setting [7]) it was 1%; in experiment [2] (setting [8]), -4%; in experiment [2] (at 50.0 µM), 54.8%. Moreover, the growth inhibition was -2% in experiment [3] (setting [7]); -2% in experiment [3] (setting [8]); 59.1% in experiment [3] (at 50.0 µM); 1% in experiment [4] (setting [7]); -1% in experiment [4] (setting [8]); 28.7% in experiment [4] (at 50.0 µM). Moreover, the growth inhibition in experiment [5] (setting [7]) was 0%; in experiment [5] (setting [8]), -7%; in experiment [5] (at 50.0 µM) it was 59.3%; in experiment [6] (setting [7]), -1%; in experiment [6] (setting [8]), 0%; in experiment [6] (at 50.0 µM) it was 74.2% (active).
On to `CCCCCCCCN(CCCCCCCC)CC(O)c1ccc2cc3c(nc2c1)CCCC3` (configuration not stated), for which the growth inhibition in experiment [1] (setting [7]) was -3%; in experiment [1] (setting [8]), 94% (active); in experiment [1] (at 50.0 µM), 98.7% (active); in experiment [2] (setting [7]), 13%; in experiment [2] (setting [8]), 93% (active); in experiment [2] (at 50.0 µM) it was 81.4% (active). Moreover, the growth inhibition in experiment [3] (setting [7]) was 18%; in experiment [3] (setting [8]), 96% (active); in experiment [3] (at 50.0 µM), 98.8% (active); in experiment [4] (setting [7]), -2%; in experiment [4] (setting [8]) it was 94% (active); in experiment [4] (at 50.0 µM), 97.7% (active). For the same molecule, the growth inhibition in experiment [5] (setting [7]) was 10%; in experiment [5] (setting [8]), 94% (active); in experiment [5] (at 50.0 µM), 97.7% (active); in experiment [6] (setting [7]), 14%; in experiment [6] (setting [8]), 96% (active); in experiment [6] (at 50.0 µM), 98.3% (active).
As to `COc1ccc(NC(=O)CSC(N)=O)cc1`, the growth inhibition is 5% in experiment [1] (setting [7]); 12% in experiment [1] (setting [8]); 49.1% in experiment [1] (at 50.0 µM); -1% in experiment [2] (setting [7]); 20% in experiment [2] (setting [8]); 23.2% in experiment [2] (at 50.0 µM). Also, the growth inhibition in experiment [3] (setting [7]) is 3%; in experiment [3] (setting [8]) it was 18%; in experiment [3] (at 50.0 µM) it was 64.1%; in experiment [4] (setting [7]), 0%; in experiment [4] (setting [8]) it was -5%; in experiment [4] (at 50.0 µM), 21.9%. For the same molecule, the growth inhibition in experiment [5] (setting [7]) was 3%; in experiment [5] (setting [8]), 25%; in experiment [5] (at 50.0 µM), 53%; in experiment [6] (setting [7]) it was 3%; in experiment [6] (setting [8]), 12%; in experiment [6] (at 50.0 µM), 51.6%.
With `CCN(CC)CC(O)c1c(-c2ccccc2)c(-c2ccccc2)c2n1CCC2` (configuration not stated), the growth inhibition was -4% in experiment [1] (setting [7]); 92% (active) in experiment [1] (setting [8]); 93.7% (active) in experiment [1] (at 50.0 µM); -3% in experiment [2] (setting [7]); 96% (active) in experiment [2] (setting [8]); 32% in experiment [2] (at 50.0 µM). Moreover, the growth inhibition in experiment [3] (setting [7]) is -2%; in experiment [3] (setting [8]), 83% (active); in experiment [3] (at 50.0 µM), 56.7%; in experiment [4] (setting [7]) it was -11%; in experiment [4] (setting [8]) it was 17%; in experiment [4] (at 50.0 µM), -4.75%. The growth inhibition in experiment [5] (setting [7]) was -3%; in experiment [5] (setting [8]), 90% (active); in experiment [5] (at 50.0 µM), 92.6% (active); in experiment [6] (setting [7]), -9%; in experiment [6] (setting [8]), 92% (active); in experiment [6] (at 50.0 µM), 47.6%.
For the molecule `CC1CCCN(c2cc(N(C)C)c([N+](=O)[O-])cc2F)C1` (configuration not stated), the growth inhibition in experiment [1] (setting [7]) was 34%; in experiment [1] (setting [8]), 47%; in experiment [1] (at 50.0 µM) it was 32.2%; in experiment [2] (setting [7]) it was 35%; in experiment [2] (setting [8]), 49%; in experiment [2] (at 50.0 µM), 11.7%. For the same molecule, the growth inhibition in experiment [3] (setting [7]) was 37%; in experiment [3] (setting [8]), 59%; in experiment [3] (at 50.0 µM), 38.2%; in experiment [4] (setting [7]) it was 34%; in experiment [4] (setting [8]), 46%; in experiment [4] (at 50.0 µM), 51.5%. The growth inhibition in experiment [5] (setting [7]) is 41%; in experiment [5] (setting [8]), 86% (active); in experiment [5] (at 50.0 µM), 71.8% (active); in experiment [6] (setting [7]) it was 45%; in experiment [6] (setting [8]), 67%; in experiment [6] (at 50.0 µM), 37.5%.
Take `CCOc1ccc2c(c1)nc1cc(Cl)ccc1[n+]2C`: the growth inhibition in experiment [1] (setting [7]) is 9%; in experiment [1] (setting [8]) it was 81% (active); in experiment [1] (at 50.0 µM) it was 85.5% (active); in experiment [2] (setting [7]), 12%; in experiment [2] (setting [8]), 84% (active); in experiment [2] (at 50.0 µM), 87.2% (active). The growth inhibition in experiment [3] (setting [7]) is -2%; in experiment [3] (setting [8]), 82% (active); in experiment [3] (at 50.0 µM) it was 86.5% (active); in experiment [4] (setting [7]) it was 8%; in experiment [4] (setting [8]), 68%; in experiment [4] (at 50.0 µM) it was 75.2% (active). Besides, the growth inhibition was 26% in experiment [5] (setting [7]); 88% (active) in experiment [5] (setting [8]); 82.8% (active) in experiment [5] (at 50.0 µM); 18% in experiment [6] (setting [7]); 81% (active) in experiment [6] (setting [8]); 89.7% (active) in experiment [6] (at 50.0 µM).
